Bioassay records: PubChem, National Center for Advancing Translational Sciences (NCATS)
Only some compounds are listed: those with a hit (about 19% of all), similar ones and a draw of the others.
HT1080NT lethal – qHTS for induction of synthetic lethality in tumor cells producing 2HG: qHTS for the HT-1080-NT fibrosarcoma cell line. HT-1080-NT fibrosarcoma viability, CellTiter-Glo ATP luminescence, 48 h. hit rate 1.6% among 360,000. Potency, µM (titrated, usually from 46.1 µM), inactives show at the top dose activity, negative = less viability, hits mostly cytotoxic;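 note: NT is the 2HG producing partner of a matched IDH1 knockdown line; potency is the fitted concentration of half-maximal effect; 0% = DMSO-treated cells and -100% = media-only wells without cells; nearly all actives have a fitted effect of over 55% in size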
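HT-1080-NT fibrosarcoma cells (2HG-overproducing), 750 cells/well in RPMI with 5% FBS, dosed after 2 h and incubated 48 h at 37C. CellTiter-Glo luminescence normalized to DMSO and no-cell wells; concentration-response curves fitted and classed.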
ELG1 repair inh – qHTS screen for small molecules that inhibit ELG1-dependent DNA repair in human embryonic kidney (HEK293T) cells expressing luciferase-tagged ELG1; HEK293T ELG1-luciferase reporter, luminescence, 16 h; DNA damage induced by 5-fluorouridine; hit rate 2.3% among 330,000; AID 504467, 2011; Potency, µM (highest dose often 46.1 µM), without a hit: at the highest dose activity change, negative = inhibition, usual class: inhibitors; note: potency is the fitted concentration of half-maximal effect; nearly all actives have a fitted effect of over 55% in size
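HEK293T cells expressing luciferase-tagged ELG1 (2,000/well) received 5-Fluorouridine plus compound or DMSO for 16 hr at 37 °C. Luciferase was read by ONE-Glo luminescence after 30 min at room temperature.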
TDP1 cell noCPT – qHTS for Inhibitors of human tyrosyl-DNA phosphodiesterase 1 (TDP1): qHTS in cells in absence of CPT. Potency, µM (series often up to 46.2 µM), for the others: at the highest dose activity change, negative = growth inhibition, usual class: inhibitors. hit rate 15% among 420,000. DT40 Tdp1-/- hTDP1 cells, no CPT, ATP luminescence, 48 h; note: potency is the fitted concentration of half-maximal effect; nearly all actives have a fitted effect of over 55% in size
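Growth of hTDP1-complemented DT40 Tdp1-knockout cells is measured by ATP luminescence after at least 48 hr compound exposure at 37 °C, with DMSO substituting for the 20 nM CPT used in the parallel screen.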
DT40 TDP1 CPT – qHTS for Inhibitors of human tyrosyl-DNA phosphodiesterase 1 (TDP1): qHTS in cells in presence of CPT. chicken DT40 Tdp1-/-;hTDP1 cells + 20 nM CPT, ATP luminescence, 48 h. Potency, µM (highest dose often 46.2 µM), for inactives: top-dose activity change, negative = growth inhibition, most hits filed as inhibitors. hit rate 12% among 420,000. AID 686979, 2013; note: potency is the fitted concentration of half-maximal effect; nearly all actives have a fitted effect of over 55% in size
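Chicken DT40 Tdp1-/- cells stably complemented with human TDP1 were seeded at 400 cells/well in medium containing 20 nM camptothecin, exposed to pin-transferred compounds, and grown at 37 °C for at least 48 hr. Viability was read as ATP luminescence.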
HT1080 IDH1KD tx – qHTS for induction of synthetic lethality in tumor cells producing 2HG: qHTS for the HT-1080-IDH1KD cell line; HT-1080 IDH1 knockdown viability, ATP luminescence, 48 h; Potency, µM (titrated, usually from 46.1 µM), for inactives: at the highest dose activity, negative = toxicity, hits mostly cytotoxic; hit rate 2% among 360,000; AID 686971, 2013;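 note: potency is the fitted concentration of half-maximal effect; 0% = DMSO wells and -100% = cell-free medium wells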
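CellTiter-Glo luminescence after 48 h compound exposure at 37 degrees C of IDH1-knockdown HT-1080 cells in 5% FBS RPMI. %Activity scaled between DMSO wells and cell-free media wells, with curves fitted and assigned curve classes.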
IL-1B inflam inh – qHTS for Inhibitors of Inflammasome Signaling: IL-1-beta AlphaLISA Primary Screen | hit rate 4.7% among 360,000 | activity change, % at 57.5 µM | THP-1 LPS/ATP IL-1B secretion, AlphaLISA, 16 h; stronger effect = lower value | AID 743279, 2014; in the data active = activity change below about -50%; inconclusive = mostly about -30% to -49%
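THP-1 cells pretreated 1 hr with compounds (up to 57.5 uM final), then stimulated with LPS (250 ng/mL final) plus ATP (1.25 mM final); secreted IL-1B measured by AlphaLISA after 16 hr, decreased signal indicating inhibition.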
* hit, by the source's call; ? = inconclusive; nt = no result shown; [ ] = another dose, or the depositor's remark. Unless noted, calls come from the whole dose curve; as a rule, active = well fitted curve in the direction sought with a large enough effect; inconclusive = small, poorly fitted or top-dose-only effect, or another doubt; inactive = no such curve, though single readings can be large; an effect the other way counts as inactive or inconclusive. Unless noted, % is set by controls: 0 for no effect and ±100 for the full control effect.

SMILES | HT1080NT lethal | ELG1 repair inh | TDP1 cell noCPT | DT40 TDP1 CPT | HT1080 IDH1KD tx | IL-1B inflam inh
CC1=C(C(=O)N2CCCC(N3CCN(c4ccccc4F)CC3)C2)OCCO1 (centres undefined) | 7% | -2% | -1% | 3% | 6% | 3
CCc1cnc2c(c1SCCC(C)C)c(=O)n(C)c(=O)n2C | nt | nt | ? | 26µM* | nt | nt
COCCn1c(SCc2cccc(F)c2)nc2cc(C(=O)OC)ccc2c1=O | 6% | ? | ? | 21µM* | 11% | 34
COc1ccc(NC(=O)CN(C)C(=O)c2cc(-c3cccs3)nn2-c2ccccc2)cc1 | -9% | ? | 15µM* | ? | -12% | ?
CCC1Sc2ccccc2N(CC(=O)NCc2ccc(C)cc2)C1=O (centres undefined) | nt | nt | 23µM* | ? | nt | nt
COc1ccccc1C(=O)Nc1ccc2c(c1)CCCN2C(=O)c1ccccc1 | 18µM* | ? | 13µM* | 16µM* | 15µM* | -5
C=C(C)COC(=O)C1CC2OC2CC1C(=O)OCC(=C)C (centres undefined) | -3% | nt | -24% | -3% | 6% | 3
COc1cccc(-c2cnc3c(NC(C)=O)cc(-c4ccc(S(C)(=O)=O)cc4)cn23)c1 | ? | nt | 23µM* | ? | ? | ?
Fc1ccc(CN2CCN(c3ncccn3)CC2)c(F)c1 | 6% | -7% | -26% | 1% | 3% | -1
CCCCNC(=O)C1(C)CCCCN1C(=O)c1cc2ccccc2s1 (centres undefined) | 15% | nt | 15µM* | 8.2µM* | 9% | 8
CCc1ccc2ncc3c(-c4ccc(F)cc4)nn(CC(=O)NC4CCCCC4)c3c2c1 | nt | nt | -2% | 13% | nt | nt
Cc1ccc(S(=O)(=O)c2nc(S(=O)(=O)c3ccccc3)sc2NCCCOC(C)C)cc1 | nt | nt | 12µM* | ? | nt | nt
Cc1ccc(N(CC(=O)NC(C)(C)C)C(=O)CNC(=O)c2cccs2)cc1C | -4% | 0% | -16% | 1% | 2% | -2
COc1cc2sc3ccc(C#Cc4ccc(N)cc4)cc3c(=O)c2cc1OC | -29% | nt | ? | -23% | ? | 0
COCCCCCCCCCCCC(=O)O | nt | nt | -10%[4.12 µM] | -16%[4.12 µM] | nt | nt
CCOC(=O)C1=CCN(S(=O)(=O)c2ccc(F)cc2)C1c1ccccc1 (centres undefined) | 2% | nt | 21µM* | ? | 6% | 45
CC[C@]12C(=O)N(C)C[C@H]([C@@H]3C(=O)N(C)C(=O)[C@@H]31)N2C(=O)c1ccc(Br)cc1 | 4% | nt | -13% | 14% | 3% | 1
CCC(C)Sc1cccc(-c2nc3cnccn3c2NC2CCCCC2)c1 (centres undefined) | ? | ? | 16µM* | 21µM* | ? | 0
COc1ccc(F)cc1S(=O)(=O)Nc1ccc(C)cc1 | -10% | 9% | 23µM* | -3% | -25% | 9
COc1cc(-c2[nH]ncc2CN(C)Cc2nonc2C)cc(OC)c1OC | -1% | 7% | 16µM* | ? | -7% | 66
COc1ccc(C2=NOC(C(=O)N(C)Cc3ccccc3)C2)cc1 (centres undefined) | 11% | 5% | -22% | -21% | 27% | 6
Cc1cc(C(=O)NCCN2CCOCC2)ccc1[N+](=O)[O-] | 12% | -4% | -7% | -3% | 5% | 14
CCCCCCCCN1C(=O)[C@H](CC(=O)N2CCCC2)C[C@@]2(C(=O)OC)CCCCC=C12 | ? | nt | 18µM* | 16µM* | ? | -17
COC(=O)c1cccc(-c2ccc(/C=N/N3C(=O)C4C5C=CC(C6CC56)C4C3=O)o2)c1 (centres undefined) | 10% | ? | -8% | -1% | -1% | 0
CC1(C)Cc2nc3sc4c(=O)n(CC(=O)NCc5ccccc5)cnc4c3cc2CO1 | 8.9µM* | 15% | 3.7µM* | 4.6µM* | 3.5µM* | 53
SMILES | HT1080NT lethal | ELG1 repair inh | TDP1 cell noCPT | DT40 TDP1 CPT | HT1080 IDH1KD tx | IL-1B inflam inh
Cn1c(=O)n(C)c2cc([N+](=O)[O-])c(N3CCN(C(=O)c4ccccc4Cl)CC3)cc21 | ? | ? | 16µM* | 21µM* | 7% | ?
CCOC(=O)C1=C(COC(=O)CCOc2ccc(C)cc2)NC(=O)NC1C (centres undefined) | ? | 26µM* | 5.8µM* | 6.5µM* | -27% | ?
NS(=O)(=O)c1ccc(CCNC(=O)c2ccc(NC3=NC4CS(=O)(=O)CC4S3)cc2)cc1 (centres undefined) | 28% | -5% | -1% | 19% | 25% | 2
Cc1ccc(NC(=O)c2oc3ccc(S(=O)(=O)N4CCCCC4)cc3c2C)cc1C | nt | nt | -24% | ? | nt | nt
O=C(COC(=O)C1CC1)Nc1ccc(Cl)cn1 | -6% | ? | -4% | 2% | 3% | 35
Cc1ccc(CNC(=O)CCS(=O)(=O)c2cc3c4c(c2)CCN4C(=O)CC3)cc1 | nt | nt | 3% | -13% | nt | nt
COc1ccccc1-c1nc(C#N)c(N2CCN(C(c3ccccc3)c3ccccc3)CC2)o1 | 8% | 0% | 23µM* | 16µM* | 0% | 1
CCc1nc2c(OCc3ccc(C(F)(F)F)cc3)cccn2c1N(C=O)Cc1ccc(OC)cc1 | ? | nt | 16µM* | 21µM* | ? | -72*
CCOc1ccc(CCNC(=O)CCc2c(C)nc3ncnn3c2C)cc1OCC | 3% | 8% | 2% | -23% | 7% | 23
COc1ccc(-n2nc(C(=O)NCC(=O)N3CCN(c4ccccn4)CC3)c3ccccc3c2=O)cc1OC | -2% | -29% | ? | ? | -10% | -16
